# Data reported in the supplement of paper PMC11219838.
# Unmarked numbers belong to inactive results.
# Test system: Meloidogyne hapla J2
# Assay: proportion of mobile M. hapla J2 relative to DMSO control (fraction of DMSO control); higher = more viable, less nematicidal, active = 0.7 or less
# Conditions: 60 µM; 5 days; temperature: 20 °C
# Method in brief: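 Two biological replicates were run and averaged, each on 96-well plates in which about 25 M. hapla J2 sat in distilled water per well. Compound was pinned in to give 60 µM final and 0.6% v/v DMSO, and the sealed plates were shaken at 200 rpm and 20 °C for 5 days before 2 µL 1 M NaOH was added. Mobility was scored microscopically and divided by the mean from the plate's DMSO-only wells, of which there were eight.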
row,Compound,proportion of mobile M. hapla J2
1,Cc1ccc(CSc2nnc(-c3ccncc3)o2)cc1,0.951
2,O=C(CSc1nnc(-c2ccc(Br)cc2)o1)Nc1nccs1,1.01
3,COc1cccc(-c2noc(CSc3ccccc3)n2)c1,1.03
4,COc1ccc(-c2noc(CSc3ccc(C)cc3)n2)cc1,1.03
5,Fc1cccc(-c2nc(-c3cccnc3)no2)c1,1.08
6,CCOc1ccc(-c2noc(-c3ccncc3)n2)cc1OC,1
7,Clc1ccc(SCc2nc(-c3ccccc3)no2)cc1,0.783
8,Cc1ccc(-c2nc(-c3ccccc3Cl)no2)cc1,0.998
9,COc1cccc(NC(=O)c2ccccc2-c2nc(-c3ccccc3Cl)no2)c1,0.918
10,Cc1cccc(OCc2nc(-c3ccc(-n4cccc4)cc3)no2)c1,1.01
11,CCCC(=O)Nc1ccccc1-c1nc(-c2ccncc2)no1,0.99
12,Ic1ccc(CSc2nnc(-c3ccco3)o2)cc1,0.872
13,CCn1cc(C(=O)CSc2nnc(-c3ccccc3)o2)c2ccccc21,0.987
14,Ic1ccc(-c2nc(-c3cccnc3)no2)cc1,1.02
15,COc1ccc(Cl)cc1-c1nnc(SCC(=O)Nc2nccs2)o1,0.826
16,Cc1ccc(CSc2nnc(-c3cccc(Br)c3)o2)c(C)c1,1.02
17,Cc1ccc(-c2nc(-c3cccnc3)no2)cc1Cl,1.02
18,CC(Sc1nnc(-c2ccco2)o1)C(=O)NC(c1ccccc1)c1ccccc1 (stereo not drawn),1.05
19,CCOc1ccccc1-c1nc(-c2ccc(NC(=O)Cc3ccccc3OC)cc2)no1,1.04

row,Compound,proportion of mobile M. hapla J2
1,CCCCc1nc(-c2ccc(-c3ccc(C)cc3)nc2OC)no1,0.843
2,CC(C)(C)c1ccc(-c2nnc(SCc3cccc(C#N)c3)o2)cc1,1.05
3,COc1ccc(-c2nnc(SCC(=O)c3ccccc3)o2)cc1,0.767
4,COc1cccc(-c2noc(COc3ccccc3Cl)n2)c1,0.998
5,CC(C)(C)NC(=O)c1ccccc1-c1nc(-c2ccccc2)no1,0.886
6,Cc1cc(OCc2nc(-c3ccc(NC(=O)c4ccc5c(c4)OCO5)cc3)no2)ccc1Cl,0.843
7,CCOc1nc(-c2ccc(C)cc2)ccc1-c1noc(-c2cccnc2)n1,0.842
8,COc1ccc(Cl)cc1-c1noc(-c2ccc(Cl)cc2)n1,0.906
9,Cc1ccc(-c2nnc(SCc3ccccc3)o2)cc1,0.256 (active)
10,CN(C(=O)CSc1nnc(-c2ccccc2)o1)c1ccccc1,1.02
11,CC(Oc1ccccc1)c1nc(-c2ccccn2)no1 (stereo not drawn),0.937
12,O=C(CSc1nnc(-c2ccc(Cl)cc2)o1)Nc1ccccc1C(F)(F)F,0.752
13,CCOc1nc(-c2ccccc2)ccc1-c1noc(-c2ccccc2F)n1,0.926
14,Cc1ccc(-c2nnc(SCC(=O)NCCc3ccccc3)o2)cc1,1.01
15,Cc1cccc(-c2noc(-c3ccc(F)cc3)n2)c1,0.642 (active)
16,CNC(=O)c1ccccc1-c1nc(-c2ccc(Cl)cc2)no1,0.985
17,Cc1cc(OCc2nc(-c3ccccc3)no2)ccc1Cl,0.844
18,Clc1ccc(-c2noc(COc3ccccc3Cl)n2)cc1,0.891
19,Cc1cc(OCc2nc(-c3ccncc3)no2)ccc1Br,1.05
